# Hit rate of the full screen: of about 290,000 compounds, about 11,000 (3.8%) were called active. For the sample, actives were picked, then their nearest neighbours and some compounds at random. Values without a mark were called inactive.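 The calls were made as follows: active = mean replicate inhibition above about 79%, with every replicate also reaching it (limit read from the data); inconclusive = only one of the two criteria met; inactive = mean below limit and not every replicate reaching it.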
# Target: FAD-linked sulfhydryl oxidase ALR (Homo sapiens) (UniProt P55789)
# Experiment: ALR-catalysed DTT oxidation blockers – biochemical, H2O2 detection, HRP-luminol luminescence, single point, primary screen (AID 485317)
# Conditions: purified ALR, stronger effect = higher value, concentration not given here
# Sequence of FAD-linked sulfhydryl oxidase ALR (Homo sapiens) (P55789 whole entry, looked up): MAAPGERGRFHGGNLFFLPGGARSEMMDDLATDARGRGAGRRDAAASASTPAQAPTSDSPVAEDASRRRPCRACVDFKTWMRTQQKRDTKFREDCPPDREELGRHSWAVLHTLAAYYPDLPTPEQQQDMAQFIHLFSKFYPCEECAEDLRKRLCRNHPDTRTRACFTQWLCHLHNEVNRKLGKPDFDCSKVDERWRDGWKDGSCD
row,Compound,inhibition
1,CCOC(=O)Cc1csc(NC(=O)CSc2ccc(Br)cc2)n1,-32.4%
2,O=C(O)C(c1ccccc1)N1C(=O)/C(=C\c2ccc(-c3cccc(Cl)c3)o2)SC1=S (stereo not drawn),98.2% (active)
3,CSc1nnc(NC(=O)c2nc(S(=O)(=O)Cc3ccc(C)cc3)ncc2Cl)s1,8.89%
4,Cc1cc2c(cc1C)NC(c1ccccn1)C1=C(CC(C)(C)CC1=O)N2 (stereo not drawn),99.2% (active)
5,CC(=O)NNc1cc(=O)c2c(=O)n(C)c(=O)n(C)c2[nH]1,90.2% (active)
6,CCC1CCC/C1=N\NC(=O)c1ccc(Cl)cc1 (stereo not drawn),-14.7%
7,CC(OC(=O)CN1C(=O)c2ccccc2C1=O)C(=O)c1ccccc1 (stereo not drawn),4.65%
8,CN(CC(=O)Nc1ccc(F)c(F)c1F)C(=O)Cn1cnc2c1c(=O)n(C)c(=O)n2C,-6.05%
9,CC(=O)Nc1ccc(S(=O)(=O)NC(C)C(=O)OCCOc2ccc(F)cc2)cc1 (stereo not drawn),0.524%
10,COc1ccc(/C=C(\C#N)C(=O)OCC(=O)N(C)C2CCS(=O)(=O)C2)cc1 (stereo not drawn),5.52%
11,O=C1NC(c2cccc(Cl)c2)Nc2ccccc21 (stereo not drawn),0.575%
12,COCCN(Cc1ccccc1)C(=O)Cc1ccc(S(=O)(=O)N2CCOCC2)s1,2.09%
13,COc1cccc(-c2ccc3c(c2)S(=O)(=O)c2cccc(C(=O)O)c2C3=O)c1OC,-0.409%
14,CCCCN1C(=O)C(=O)N(CC(=O)Nc2cccc(C(C)=O)c2)C1=O,1.6%
15,Cc1cc(C(=O)NC2CC(C)(C)Cc3c2cnn3-c2ccccc2)n[nH]1 (stereo not drawn),92.1% (active)
16,COc1ccc(Cc2nnc(SCC(=O)N(c3ccccc3)C(C)C)n(N)c2=O)cc1,-4.76%
17,O=S(=O)(Nc1ccc2nc(-c3ccco3)[nH]c2c1)c1ccccc1,88.8% (active)
18,C=CC[C@@H](CC(=O)N[C@@H](CO)Cc1ccccc1)C(=O)N[C@H](COC(=O)[C@H](CC=C)CC(=O)OC(C)(C)C)Cc1ccccc1,0.393%
19,CCOC(=O)N1CCN(Cc2nc3c(c(=O)n(C)c(=O)n3C)n2Cc2ccccc2)CC1,-3.2%
20,COc1ccc([N+](=O)[O-])cc1-c1nc2ccccc2nc1-c1ccccc1,-10.3%
21,Cc1ccccc1NC(=O)Cc1nc(COC(=O)c2cccnc2Cl)cs1,31.8%
22,COc1ccc(-c2cc(C(=O)Nc3ccccc3O)c3ccccc3n2)cc1,-22.7%

row,Compound,inhibition
1,Cc1cc(C)c(OCC(=O)N/N=C/c2ccco2)c(C)c1,-5.47%
2,Cc1cc(NC(=O)CSCC(=O)NC(C)c2ccccc2)no1 (stereo not drawn),-11.9%
3,O=C(O)c1cccc(NC(=S)N/N=C/c2c[nH]c3ccccc23)c1,98.2% (active)
4,CCn1c(CNC(=O)c2ccc(OC)c(OC)c2)nnc1SCC(=O)Nc1ccccc1,-2.46%
5,COc1ccc(C(=O)NCC2CCCN2S(=O)(=O)c2cccs2)cc1OC (stereo not drawn),-12.1%
6,COCCCn1c(CCC(=O)O)ccc1-c1ccc(F)cc1,22.3%
7,CC(C)Nc1nnc(SCC(=O)/C=C2\N(C)c3ccccc3C2(C)C)s1,-3.17%
8,Cc1ccc(NC(=O)CSCC(=O)NC2CCCCC2)cc1,-3.3%
9,O=C1N=C(N2CCCC2)S/C1=C\c1cccc(Br)c1,8.82%
10,O=C(CSc1ccccc1)Nc1cccc(S(=O)(=O)N2CCOCC2)c1,-1.29%
11,CCC(C)N1C(=S)SC(C)(C)C1N(O)C(=O)NC1CCCCC1 (stereo not drawn),-8.63%
12,Nc1ccc(OCC(O)C[n+]2ccc(CCS(=O)(=O)[O-])cc2)cc1 (stereo not drawn),98.1% (active)
13,Cc1ccccc1CSCC(=O)NC(=O)NC(C)(C)C,-23.2%
14,COc1ccccc1C(=O)COC(=O)CSCC(=O)Nc1cc(C)on1,1.76%
15,CCOc1ccc(OCC(=O)OC(C)C(=O)NC2CCCCC2C)cc1 (stereo not drawn),-1.89%
16,CCN1C(=O)[C@H]2[C@@H](c3ccc(SC4CCCCC4)c(OC)c3)N[C@@](Cc3ccccc3)(C(=O)OC)[C@H]2C1=O,-5.65%
17,Cc1ccc(S(=O)(=O)N/N=C\c2cc3c(cc2[N+](=O)[O-])OCO3)cc1,-3.17%
18,COc1cccc(N2CC(NS(=O)(=O)c3ccc(Cl)cc3)CC2=O)c1 (stereo not drawn),-2.83%
19,CCC1=Nc2cc(C(=O)NCCN3CCCC3)ccc2Sc2ccc(C)cc21,-17.3%
20,CC1CN(C(=O)COC(=O)c2cccc(NS(=O)(=O)c3ccccc3)c2)CC(C)O1 (stereo not drawn),2.21%
21,CCN(C[C@H]1N[C@@](CC)(C(=O)OC)[C@H]2C(=O)N(C)C(=O)[C@@H]12)C(=O)Nc1ccc(F)cc1,0.784%
22,O=C(CSc1nnnn1-c1ccc2c(c1)CCC2)Nc1ccc2c(c1)OCCO2,-26.1%

row,Compound,inhibition
1,O=C(CNS(=O)(=O)c1ccc2c(c1)OCCCO2)N1CCN(c2ccc(F)cc2)CC1,3.71%
2,COc1cc(NC(=O)CSC(=S)N2CCCC2)c(OC)cc1Cl,-2.05%
3,C=C1CCC(N(O)c2cc(C)on2)C(=C)CCC2C1CC2(C)C (stereo not drawn),4.12%
4,CC(=O)c1c(C)[nH]c(C(=O)CN2C(=O)NC(C)(C)C2=O)c1C,0.194%
5,CC1(C)CC[C@]2(C(=O)O)CC[C@]3(C)C(=CCC4[C@@]5(C)CC[C@H](O)C(C)(C)C5[C@H](O)C[C@]43C)[C@@H]2C1 (stereo partly drawn),-9.76%
6,O=[N+]([O-])c1ccccc1/C=C/CN1CCC(O)CC1,-20.9%
7,C/C(=C/c1ccccc1)C(=O)N1CCN(c2ccccc2)CC1,44%
8,O=C(COc1ccccc1F)Nc1nc(-c2ccccn2)cs1,-5.87%
9,COc1cc(/C=C/C(=O)OCC(=O)NC2CC2)cc(OC)c1OC,-0.461%
10,COc1ccc(S(=O)(=O)Nc2ccc3cn[nH]c3c2)cc1[N+](=O)[O-],-7.76%
11,CCCCn1c(N)c(N(CC(C)C)C(=O)c2cnc(C)cn2)c(=O)[nH]c1=O,-2.15%
12,Oc1ccc(/C=N/Nc2nc(-c3ccccc3F)nc3ccccc23)c(O)c1,6.31%
13,CCCCCCSc1ccc([C@@H]2[C@H]3C(=O)N(CC)C(=O)[C@H]3[C@]3(C(=O)OC)CCCCN23)cc1,3.32%
14,CC(C)N(C(=O)CN1CCN(S(=O)(=O)c2ccc(Br)s2)CC1)C(C)C,-3.29%
15,C[C@H](NS(=O)(=O)c1ccc(Cl)cc1)C(=O)OCC(=O)N1CCOCC1,-3.05%
16,COC(=O)c1ccc(CSc2nncn2N)cc1,-17.1%
17,CC1(C)O[C@@H]2CC3C4C[C@H](F)C5=CC(=O)C=CC5(C)C4C(O)CC3(C)[C@]2(C(=O)CO)O1 (stereo partly drawn),-6.73%
18,COC(=O)[C@@]12CCCN1[C@H](c1ccc(-c3ccc(F)cc3)c(OC)c1)[C@H]1C(=O)N(C)C(=O)[C@H]12,-0.553%
19,CCn1c(=S)[nH]c2cc(S(=O)(=O)N3CCOCC3)ccc21,67.1%
20,CCCn1c(C2CCCN2c2nc(-c3ccc(OC)cc3)cs2)nc2ccccc21 (stereo not drawn),-0.584%
21,Nc1nc(SCC(=O)NN(c2ccccc2)c2ccccc2)n[nH]1,87.6% (active)
22,O=C(CCc1ccc(S(=O)(=O)N2CCOCC2)cc1)OCC(=O)c1ccc(Br)cc1,3.41%

row,Compound,inhibition
1,Cc1[nH]c2ccccc2c1C(=O)CSCC(=O)O,98.3% (active)
2,COc1ccc(C(=O)OCC(=O)NCCCc2ccccc2)cc1OC,1.14%
3,COc1cccc(C2=CC(=O)C[C@H](c3ccc(OC)c(OC)c3)C2)c1,-2.35%
4,O=C(COC(=O)c1c2c(nc3ccccc13)/C(=C\c1cccs1)CCC2)Nc1ccccc1Cl,-2.03%
5,COc1ccc(-c2csc(NC3OC(=O)c4ccccc43)n2)cc1 (stereo not drawn),22.4%
6,CC(C)n1c(=S)[nH]c2cc(C(F)(F)F)ccc21,25.9%
7,COc1cccc(C(=O)Nc2ccc(N3CCCC3)cc2)c1,100% (active)
8,CCOC(=O)c1cnc2nc(SCc3ccccc3Cl)[nH]n2c1=O,32.6%
9,CCCn1c(CCNc2nc(-c3ccc(OC)cc3)cs2)nc2ccccc21,12.7%
10,COCOc1cc(O)c(C(=O)/C=C/c2ccc(OCOC)c(OCOC)c2)c(OCOC)c1,94.9% (active)
11,COC(=O)c1ccccc1NC(=S)NC(=O)c1ccccc1F,97.1% (active)
12,CC(C)(C)C(=O)CN1C2=NCCN2c2ccccc21,93.6% (active)
13,Oc1ccc(-c2[nH]ncc2-c2nc3ccccc3s2)c(O)c1,83.3% (active)
14,COc1ccc(C(=O)O)cc1S(=O)(=O)NC1CCN(Cc2ccccc2)CC1,-0.811%
15,COc1ccc(NC(=O)CSc2nc(SC)ns2)c(OC)c1,84.5% (active)
16,CCC1CO/C(=C(\C(=C(Cl)Cl)N2CCOCC2)[N+](=O)[O-])N1 (stereo not drawn),81% (active)
17,CN(CC(=O)Nc1ccc(Cl)c(C(F)(F)F)c1)C(=O)CCC(=O)c1ccccc1,-3.88%
18,COc1ccc(CN2CCN(C(=O)c3cc(C4CC4)nn3-c3ccccc3)CC2)cc1F,-3.02%
19,Cc1[nH]c2ccccc2c1/C=N/NC(=O)CNC(=O)c1ccc2c(c1)OCO2,-4.62%
20,COc1ccc(C(=O)NNc2cc(C)nc(NNC(=O)c3ccc(OC)cc3)n2)cc1,12.7%
21,Cc1cc(N=Nc2ccc3ccccc3c2)ccc1O,86% (active)
22,Cc1sc2ncnc(N3CCC(C(=O)Nc4nc5ccc(Cl)cc5s4)CC3)c2c1C,-1.15%

# Reference: PubChem BioAssay AID485317 (Broad Institute, 2010)
